Bioassay records (PubChem)
Shown is part of a subset that was picked to be rich in hits.
Pf Dd2 inh = inhibitors of Plasmodium falciparum Dd2 growth. P. falciparum Dd2 growth, SYBR Green, 72 h. Potency, µM (doses to about 28.9 µM), most hits filed as inhibitors. 4.3% of 120,000 active; active = well fitted inhibition curve with a large enough effect; note: nearly all actives have a fitted effect of over 65% in size
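Readout: SYBR Green fluorescence, 485 nm excitation, 535 nm emission, after ~16 h lysis at 37C. Before that, Dd2-infected red cells (2.5% hematocrit) grew 72 h with compound, 29 uM top final concentration.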
A number is an active result; n = inactive; ! = not confirmed by another sample; [ ] = remark or other dose.

SMILES | Pf Dd2 inh
CCOCCn1cc(C2CCN(S(=O)(=O)c3c(C)cc(C)cc3C)CC2)c2ccccc21 | n
CN1CCC([C@@H]2CN(S(=O)(=O)c3ccc4c(c3)CCC4)C[C@H]2C(N)=O)CC1 | n
CCc1ccc(NC(=O)c2cnn(-c3c(C)cccc3C)c2C2CCN(C(=O)OC(C)(C)C)CC2)cc1 | n
Cc1cnc(CC2CCN(C(=O)C3CC3)C2)n1C(C)C (stereo unspecified) | n
CCCS(=O)(=O)c1c(S(=O)(=O)CCC)c2cc(C(C)(C)C)ccn2c1C(=O)c1ccccc1 | 2.5µM
CCc1ccc(C2=CC(c3c(F)cccc3Cl)n3c(nc4ccccc43)N2)cc1 (stereo unspecified) | n
CCC1(N2CCN(S(=O)(=O)c3ccccc3Cl)CC2)CCN(S(C)(=O)=O)C1 (stereo unspecified) | n
Cc1ccc(NC(=O)c2cc(S(=O)(=O)N3CCCc4ccccc43)ccc2F)cc1F | n
CN(C)C(=O)c1nc(-c2cccc(F)c2)c2cnccn12 | n
O=C1NCCCCCCN(C(=O)Nc2ccccc2)[C@H]2C[C@H](c3nc(-c4cccnc4)no3)C[C@@H]12 | n
O=C1NC(=O)[C@@H]2CN(C(=O)c3coc(COc4ccc5c(c4)OCO5)n3)C[C@H]12 | n
Cc1nc2c(c(-c3ccc(O)cc3)n1)CN(Cc1cccc3ccccc13)CC2 | n
CCOc1ccc2c(c1)c(=O)c(S(=O)(=O)c1ccc(CC)cc1)cn2Cc1cccc(Cl)c1 | 10µM
Cc1noc(C)c1-c1cc2c(c(-c3cccnc3)c1)C(=O)N(C)C2 | n
Cc1ccc(OCc2ccc(C(=O)N3C[C@H](C4CC4)[C@@H](N)C3)cc2)cc1 | 10µM
Cc1cccc(Nc2nc(Nc3cccc(C)c3)nc(N3CCOCC3)n2)c1 | 11µM
CC1(C)Cc2nc(C(C)(C)C)ncc2C(NC(=O)CCCN2CCCC2=O)C1 (stereo unspecified) | n
COc1ccc(CNC(=O)CCS(=O)(=O)c2cc(Br)cc3c2N(C(C)=O)C(C)C3)cc1 (stereo unspecified) | n
COCCO[C@H]1C(=O)N(C2CCN(C(=O)c3ocnc3C)CC2)[C@H]1c1ccncc1 | n
O=C1CCCCN1CC(=O)N1CCCC(c2ccccc2)(c2ccccc2)C1 | n
CCCS(=O)(=O)N1C[C@@H](Oc2ccccc2)C[C@@H]1C(=O)NC | n
CN(Cc1ccccc1)Cc1nc2c(n1Cc1ccccc1)C(=O)N(Cc1ccccc1C#N)CCN2 | 10µM
COc1cccc(C2Cn3nnc(-c4nc(-c5ccc(OC(C)C)cc5)no4)c3CO2)c1 (stereo unspecified) | n
c1ccc(CCCN2CC[C@H](c3nc4ccccc4[nH]3)C2)cc1 | n
COc1cccc(CN2CCn3c(nn(-c4ccncc4)c3=O)C2)c1 | n
SMILES | Pf Dd2 inh
CCn1nc(C)c(-c2cc(C(=O)N3CCCCCCNC(=O)CC3)no2)c1C | n
Cn1c(=O)c2c(ncn2Cc2ccc(Cl)cc2)n(C)c1=O | n
Cc1cccc(NC(=O)Cc2csc(COc3cccc(C)c3)n2)c1 | n
COc1nccnc1NC1CCN(C(=O)c2ccccc2C)CC1 | n[5.79 µM]
CN1CCC(N[C@H]2CC(C)(C)[C@@H]3C[C@@](C)(O)CC[C@]23CCC(=O)NCc2cccnc2)CC1 | n
Cn1cnc2cc(-c3cccc4[nH]ncc34)cc(C(=O)NCc3cccnc3)c21 | n
CC1Oc2ccc(NS(=O)(=O)c3ccc(F)cc3)cc2CN(Cc2ccc(F)cc2)C1=O (stereo unspecified) | n
COc1ccc(NC(=O)Cn2cc(S(=O)(=O)c3ccc(C)cc3)c(=O)c3ccccc32)cc1OC | n
COCCNC(=O)c1ccc(OC2CCN(C(C)CCSC)CC2)c(Cl)c1 (stereo unspecified) | 11µM
Cn1cc(CNCC2(CO)C[C@@H](O)[C@@H](O)C2)c2ccccc21 (stereo partly specified) | n
CC(C)c1ccc(NC(=O)c2ccc3c(c2)CCCN3S(C)(=O)=O)cc1 | n
Cc1cccc(C(=O)Nc2c(-c3ccccc3)nc3cc(C)ccn23)c1 | n
O=C(O)c1nn(CC2CC2)c2c1CN(C(=O)c1nccc3ccccc13)CC2 | n
NC(=O)C1CCN(C(=O)C[C@@H]2CCNC[C@@H]2Cc2cc(COc3ccccc3)on2)CC1 | n
CCOc1ccc2c(c1)c(=O)c(S(=O)(=O)c1ccc(C)cc1)cn2Cc1ccccc1Cl | 12.6µM
CC(=O)N1CCC2(C1)C(=O)N(CCc1ccccc1)c1ccccc12 (stereo unspecified) | n
COc1ccccc1C1C=C(c2ccc(Cl)cc2)Nc2nc(-c3ccc(Cl)cc3)nn21 (stereo unspecified) | 2.8µM
CC1(c2ccccc2)N(Cc2cccnc2)C(=O)OC12CCN(C(=O)Cc1ccc3c(c1)OCO3)CC2 (stereo unspecified) | n
CS(=O)(=O)N1CCC(OC2CCN(C(=O)Nc3ccc(F)cc3F)CC2)CC1 | n
O=C(NCCc1ccccc1)C1Cn2cccc2C(=O)N1Cc1ccccc1 (stereo unspecified) | n
CCOC(=O)C1=C(C)N=C2SC=C(CC(=O)N3CCOCC3)N2C1c1cccc(OC)c1OC (stereo unspecified) | n
Cn1nc(C2CCN(C(=O)C3CCC3)CC2)c2c1CCOC2 | n[5.79 µM]
Cn1cc(CN2CCNc3cc(-c4ccccc4)ncc3C2)cn1 | n
Cc1cccc(-c2nc3c(c(SCc4ccccc4Cl)n2)Cc2c(CO)cnc(C)c2O3)c1 | n
O=C(Nc1ccc2nc(SCCOc3ccccc3)sc2c1)c1ccccc1F | n
SMILES | Pf Dd2 inh
Cc1ncn(CC(=O)N[C@H]2CCOC[C@H]2C2CCOCC2)c1C | n
O=C(c1ccccc1)N1CCC2(CC1)SCC(=O)N2c1ccccc1 | n
CN1CCC(Cc2ccc(C(=O)O)cc2)CC1 | n
Cc1cc(C(=O)NC2CCCc3c2[nH]c2c(Cl)cccc32)c2c(C)noc2n1 (stereo unspecified) | n
CCOC(=O)N1CCc2c(sc3c2c(=O)n(CCc2ccccc2)c(=O)n3Cc2ccc(C)cc2C)C1 | 2.5µM
COc1ccc2[nH]c3c(c2c1)CCNC31CCN(C(=O)c2cn(C)cn2)CC1 | n
O=C(CC1CCCC1)N1CCC(Cc2nc(-c3ccc(F)cc3)no2)CC1 | n
CC(C)C(=O)NCC1Cn2cccc2C(=O)N1Cc1ccccc1 (stereo unspecified) | n
COc1ccc(NC(=O)c2cc3sc(C)c(CN4CCCCC4)c3[nH]2)cc1OC | 2.24µM
COC1CCN(S(=O)(=O)N2CCCC(C)(c3ccccc3)C2)CC1 (stereo unspecified) | n
Cc1cnc(C(=O)N2CCC(Oc3cccnc3)C2)cn1 (stereo unspecified) | n
CCc1ccc(-n2nc(C)c3c(C(=O)N4CCN(c5cccc(Cl)c5)CC4)cc(C)nc32)cc1 | 11µM
c1cncc(-c2cc(-c3cccc(N4CCOCC4)c3)cn3cncc23)c1 | n
Cc1cccc(C(=O)N2CC(c3nnc(-c4ccncc4)o3)C3(CCOCC3)C2)c1 (stereo unspecified) | n
CCOc1ccccc1C1NC(=O)N(CC(=O)Nc2cccc(C(F)(F)F)c2)C2=C1C(=O)OC2 (stereo unspecified) | n
CCOC(=O)c1ccc(OCC2c3cc(OC)c(OC)cc3CCN2C(=O)Cc2ccc(OC)c(OC)c2)cc1 (stereo unspecified) | 8.9µM
